An excerpt weighted towards active compounds, which were near 4.2% of everything screened.
ssDAF-12 act: activates DAF-12 receptor from parasite S. stercoralis; actives 1% (n = 370,000); HEK293 ssDAF-12/GRIP1 lit1-tk-luc reporter, luminescence; % of 3 µM dafachronic acid response; AID 652126; activation, % at 6.8 µM;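 active means activation above the mean over all tested compounds plus 3 SD, cut at about 0.9% in these data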;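 further: 0% = DMSO-only wells and 100% = 3 µM delta7-dafachronic acid wells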
SMARCA2 activ: increases SMARCA2 function in MMTV reporter cells | MG213 cells, MMTV-luciferase reporter, dexamethasone, overnight | AID 652017 | actives 1% (n = 370,000) | activation, % at 9.1 µM; in the data active means activation above about 7.8%;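 further: 0% = vehicle wells and 100% = reference activator wells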
hgDAF-12 ag: agonists of H. glycines DAF-12 nuclear receptor | activation, % at 6.8 µM | actives 1.8% (n = 370,000) | HEK293 GAL4-hgDAF12 UAS-luciferase reporter, agonist luminescence; normalized to butyrate control;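 active means activation above a cutoff set at the mean of all screened compounds plus 3 SD, cut at about 10% in these data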;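 further: 0% = DMSO wells and 100% = sodium butyrate wells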
hcDAF-12 act: activators of H. contortus DAF-12 nuclear receptor; activation, % at 6.8 µM; HEK293 hcDAF-12 lit1-tk-luc reporter, luminescence; 0% DMSO, 100% Δ7-dafachronic acid; AID 652067; actives 1.4% (n = 370,000);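 active means activation above the mean of all tested compounds plus 3 SD, cut at about 5.5% in these data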;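 further: 100% = response to 3 µM Δ7-dafachronic acid high control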
DAX1 StAR inh: blocks DAX1 repression of SF-1 activated StAR promoter; inhibition, % at 6.8 µM; HEK293T StAR-luciferase reporter, SF-1/DAX-1 repression relief; actives 1.1% (n = 370,000);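 active means inhibition above the mean over all tested compounds plus 3 SD, cut at about 3.6% in these data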;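 further: 0% = DAX-1 cells with DMSO and 100% = cells lacking DAX-1 with DMSO; higher inhibition means more luminescence from relief of DAX-1 repression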
hgDAF12 conf: confirmation of H. glycines DAF-12 agonists; shares compounds with hgDAF-12 ag; HEK293 GAL4-hgDAF12 luciferase reporter, agonist mode; percent of butyrate response; activation, % at 6.8 µM; actives 80% (n = 3,300);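 active means mean activation over triplicate wells above the hit cutoff derived from the earlier primary screen, cut at about 11% in these data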;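 further: 0% = DMSO low control and 100% = 2 mM sodium butyrate high control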
LXRb DAF12 ctr: LXR-beta agonism as DAF-12 counter-screen. shares compounds with hgDAF-12 ag. HEK293 Gal4-LXR luciferase reporter, 24 h. activation, % at 6.8 µM. 3,300 tested, under 10 active;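 active means mean activation of the triplicate above a set limit carried over from the primary screen, none filed active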
Target sequence (P55055 whole entry, looked up, the tested form may be a part): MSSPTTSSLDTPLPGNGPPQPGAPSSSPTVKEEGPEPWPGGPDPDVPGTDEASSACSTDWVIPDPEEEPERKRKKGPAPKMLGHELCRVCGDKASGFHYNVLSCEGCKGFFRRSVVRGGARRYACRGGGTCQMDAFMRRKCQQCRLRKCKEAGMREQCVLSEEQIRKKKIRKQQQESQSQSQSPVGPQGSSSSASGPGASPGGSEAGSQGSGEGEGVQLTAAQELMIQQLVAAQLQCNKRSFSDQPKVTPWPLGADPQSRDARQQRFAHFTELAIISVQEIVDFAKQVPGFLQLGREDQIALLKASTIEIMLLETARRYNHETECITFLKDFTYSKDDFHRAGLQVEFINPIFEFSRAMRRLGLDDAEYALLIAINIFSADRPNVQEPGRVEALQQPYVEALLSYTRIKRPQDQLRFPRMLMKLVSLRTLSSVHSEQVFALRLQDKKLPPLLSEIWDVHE
An asterisk follows results filed as active; · = no result shown.

SMILES	ssDAF-12 act	SMARCA2 activ	hgDAF-12 ag	hcDAF-12 act	DAX1 StAR inh	hgDAF12 conf	LXRb DAF12 ctr
O=C(NCC(c1ccccc1)c1ccccc1)[C@H](Cc1ccccc1)NC1(C(=O)NC2CCCCC2)CCC1	-1	·	2	1	·	·	·
C[C@H](CO)N1C[C@H](C)[C@H](CN(C)C(=O)Nc2cccc(F)c2)OCc2cnnn2CCCC1=O	0	-3	-4	0	0	·	·
Nc1ncnc(N)c1N=Nc1ccccc1	-2	7	0	-2	1	·	·
Cc1cccc(C2NC(=O)c3ccccc3N2)c1 (stereo unspecified)	0	3	16*	2	3	14*	0
Cn1cc(SCC(=O)Nc2nccs2)c2ccccc21	0	5	20*	2	4.4*	14*	0
O=C(O)c1ccc(NC(=O)C2C3CCC(O3)C2C(=O)O)cc1 (stereo unspecified)	1.4*	6	14*	6.0*	1	3	0
COc1ccc2c(c1)CCCN2C(=O)C1CCCN(S(=O)(=O)c2cccc3ccccc23)C1 (stereo unspecified)	-2	-7	-5	-5	1	·	·
C[C@H](CO)N1C[C@H](C)[C@@H](CN(C)C(=O)Nc2ccc(C(F)(F)F)cc2)OCc2cn(nn2)CCCC1=O	-1	-3	-1	-1	-4	·	·
CCOC(=O)COC(=O)c1ccc(O)cc1	-1	-2	0	2	0	·	·
O=C(NCCN1C(=O)S/C(=C\c2ccccc2Cl)C1=O)C1=COCCO1	-1	-1	0	-1	-1	·	·
Cc1cc(NC(=O)CN2CCCCC2)no1	0	4	14*	-1	0	1	0
CC(C)N=C1NN=C(c2ccc(Cl)c(Cl)c2)CS1	-1	7	19*	2	3	19*	1
Cc1cccc(NC(=O)Nc2nc3ncccn3c2-c2ccccc2)c1	0	-4	1	-3	-2	·	·
Cc1ccccc1Nc1nc2ccccc2s1	0	6	17*	6.2*	2	18*	1
CCOc1ccc(OCc2cccc(C(=O)N3CCCCCC3)c2)cc1	0	5	16*	5	3.8*	16*	1
CN(C)c1ccc(C=Cc2ccnc3ccccc23)cc1N	-1	-5	17*	2	1	10	0
CC(OC(=O)c1cccc(S(=O)(=O)N2CCOCC2)c1)C(=O)NC1CCCCC1C (stereo unspecified)	-1	0	18*	0	0	0	0
Nc1cccc(-c2nc3ccc(N)cc3s2)c1	0	5	6	2	-1	·	·
CC(=O)Nc1cccc(C(=O)N/N=C/c2ccccc2F)c1	1	4	14*	5	3.7*	20*	1
Cc1ccc(NC(=O)C2(C)CCN2C(=O)C2CCCCC2)cc1C (stereo unspecified)	0	-6	-3	0	1	·	·
CCCCNC(=O)c1cc(-c2ccc(F)cc2)on1	1	2	34*	2	0	42*	1
CCOC(=O)[C@@]12CCC3=C1N(CCC3)C(=O)[C@H](CC(=O)NCc1ccccc1)C2	-1	-2	-1	0	0	·	·
CCOc1cccc(C(=O)NC(=S)Nc2ccccc2)c1	0	5	19*	3	2	16*	0
O=C(Nc1ccc2ccccc2n1)C1CCCCC1	0	0	15*	2	2	16*	1
CCN(CC)c1ccc(-c2nn3c(-c4ccccc4Cl)nnc3s2)cc1	-2	1	-8	-4	-2	·	·
SMILES	ssDAF-12 act	SMARCA2 activ	hgDAF-12 ag	hcDAF-12 act	DAX1 StAR inh	hgDAF12 conf	LXRb DAF12 ctr
C/C(=N\NC(=O)c1ccc(C)cc1)c1c(C)[nH]n(-c2ccccc2)c1=O	0	-1	5	1	0	·	·
O=C1C=C(N2CCCCCC2)C(=O)N1c1ccc(Cl)cc1	0	3	15*	5	2	5	1
Clc1ccccc1-c1nnc(-c2ccccc2Cl)o1	-1	4	15*	5	3	17*	1
COC(=O)[C@]12CCCCC=C1N(CCC1=CCCCC1)C(=O)[C@H](CC(=O)N1CCC(c3ccccc3)CC1)C2	-1	-2	0	-2	0	·	·
Cc1ccc(-c2nc3ncccn3c2NC(=O)c2cccc(C)c2)cc1	-1	-1	1	-2	0	·	·
Nc1c(C(=O)Nc2ccc3c(c2)OCCO3)nnn1CCc1ccccc1	-1	1	9	0	-2	·	·
Cc1ccc(C(C)(C)NC(=O)C2CCC(=O)N(CCCN3CCOCC3)C2)cc1 (stereo unspecified)	-1	-4	0	1	0	·	·
O=S1(=O)c2c(cccc2N2CCSCC2)Oc2ccccc2CN1Cc1cn(Cc2ccc(Cl)cc2)nn1	-1	-2	-4	-2	-3	·	·
O=C(OCC(=O)N1CCOCC1)c1ccccc1Cc1ccccc1	1	4	17*	6.3*	4.1*	18*	1
Cc1ccc(-c2nc3ncccc3n2O)cc1	-1	0	2	0	0	·	·
O=C1CCc2cc(S(=O)(=O)Nc3ccccc3F)ccc2N1	-2	-2	25*	0	0	0	0
Cc1cc(/C=N/NC(=O)c2ccccc2F)c(C)n1-c1ccccc1	1	4	14*	4	3	17*	1
CC(C)C[C@H]1COc2cc(NCCCN3CCOCC3)ccc2S(=O)(=O)N1	-1	-2	1	1	0	·	·
C[N+](C)(C)CC/C=C1/c2ccccc2CSc2ccccc21	-1	-3	0	0	1	·	·
Cc1nc2ccc(NC(=O)c3ccc4ccccc4n3)cc2s1	-1	1	3	3	1	·	·
Cc1c(C(=O)NCCc2ccccc2)oc2ccccc12	0	6	16*	4	3	14*	1
CCCCN1C(=O)C(CC(=O)NCCCCc2ccccc2)CC(C(=O)N2CCCCCC2)=C1C (stereo unspecified)	-1	-6	-3	-2	-1	·	·
Cc1ccc(/C=N/NC(=O)c2ccoc2C)o1	0	4	14*	5	2	4	0
O=C(/C=C/c1ccc(Cl)c(Cl)c1)NC1=NCCS1	0	-1	13*	3	1	10*	0
COC(=O)C[C@H]1CC[C@@H]2[C@H](COc3ccc(NC(=O)c4ccccc4OC)cc3C(=O)N2C)O1	0	-1	15*	-2	0	0	0
c1ccn2cc(CSc3nnc4ccccn34)nc2c1	1.1*	7	14*	4	3.8*	14*	1
Cc1nc(C(C)NC(=O)CCc2nnc(CCCc3ccccc3)o2)c(C)s1 (stereo unspecified)	0	5	13*	2	1	10	0
Cc1nc2ccc(S(=O)(=O)Nc3cc(-c4nc5cccnc5s4)ccc3C)cc2s1	0	1	17*	5	3	10	0
C=CCN1C=CC(=C/C=C(/C#N)C(=O)OCC)C=C1	1	4	16*	5.6*	3	16*	1
